# Data from PubChem BioAssay (NCATS).
# Records with an inconclusive call do not appear. A call without a number means that no potency is given here. Calls of active or inactive are those of the source. Calls follow the shape of the dose curve; as a rule, active = well fitted inhibition curve with a large enough effect; inconclusive = small, poorly fitted or top-dose-only effect; inactive = no such curve, though single readings can be large or run the other way.
# Legend:
# [1] = test system: Zika virus NS2B-NS3 protease (unlinked complex); test: Primary screen GU Rhodamine qHTS for Zika virus inhibitors: Unlinked NS2B-NS3 protease assay (AID 1347159); conditions: Recombinant ZIKV NS2B-NS3 protease, Rhodamine110 substrate fluorescence; series mostly up to 107 µM; also: nearly all actives have a fitted effect of over 60% in size
# In short: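 Compounds, tested up to 114 microM, were incubated for 15 minutes with 25 nM unlinked NS2B-NS3 protease at pH 8.0. Cleavage of 1.5 microM Rhodamine110 substrate was then followed by fluorescence for 15 minutes.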
# [2] = test system: Zika virus NS2B-NS3 protease (linked construct); test: Primary screen NINDS Rhodamine qHTS for Zika virus inhibitors (AID 1347160); conditions: purified NS2B-NS3 protease, Rhodamine110 substrate fluorescence; series mostly up to 57.1 µM; also: nearly all actives have a fitted effect of over 55% in size
# In short: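 Percent inhibition, normalized to uninhibited and enzyme-free controls, is fitted to a 4-parameter Hill equation. Fluorescence change comes from a 15-min cleavage of 1.5 microM bis-peptide Rhodamine110 substrate by 25 nM linked NS2B-NS3 at room temperature.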
SMILES,Potency [1],Potency [2]
CC(=O)OC1C(OC(=O)c2ccccc2)C2C(C)(C)CC(=O)CC2(C)C23CCC(C)(C2)C(O)CC13 (configuration not stated),inactive,inactive
CN1CCN(C2CCC(n3cc(-c4ccc(Oc5ccccc5)cc4)c4c(N)ncnc43)CC2)CC1 (configuration not stated),inactive,inactive
C=C1CN(Cc2ccc(C(=O)Nc3ccccc3N)cc2)C(=O)c2ccccc21,inactive,inactive
O=c1[nH]ccc2cc(OC3CCNCC3)ccc12,inactive,inactive
CC(=O)OC[C@@]12C(=O)C[C@@H](C)[C@]3(C[C@@H](c4ccoc4)O[C@H]3OC(C)=O)[C@H]1CCC[C@]21CO1,inactive,inactive
COc1ccc(CN2C(=O)C(=O)c3cc(S(=O)(=O)N4CCC[C@H]4COc4cccnc4)ccc32)cc1,inactive,inactive
COc1cc(/C=C/C(=O)O[C@H]2[C@H](O)[C@@H](CO)O[C@@]2(CO)O[C@H]2O[C@H](CO)[C@@H](O)[C@H](O)[C@H]2O)ccc1O,inactive,inactive
CC12CCC(C(OC3OC(COC4OCC(O)(CO)C4O)C(O)C(O)C3O)C1)C(C)(C)O2 (configuration not stated),inactive,inactive
CCC(Nc1ncnc2nc[nH]c12)c1nc2cccc(F)c2c(=O)n1-c1ccccc1 (configuration not stated),inactive,inactive
CCC(O)(C(=O)OCc1ccccc1NC(=O)CCC(=O)O)C(C)O (configuration not stated),inactive,inactive
C=CC(C)(C)c1[nH]c2cc3c(cc2c1CC1NC(=O)C2=CCCN2C1=O)C=CC(C)(C)O3 (configuration not stated),inactive,inactive
CCCC(=O)O[C@@H]1[C@@H]2[C@@H](OC(C)=O)[C@]3(C)C(=O)[C@H]4[C@@H](OC(C)=O)C(C)(C)C[C@H]4[C@]3(C)C(=O)[C@@]2(OC(C)=O)C[C@@H]1C,inactive,inactive
NC(=O)c1cccc(-c2cc(OC(=O)NC3CCCCC3)ccc2O)c1,inactive,inactive
Cc1cc(Nc2cc(N3CCN(C)CC3)nc(/C=C/c3ccccc3)n2)n[nH]1,inactive,inactive
Cc1ncc(CCCN(C)C)cc1Nc1ncc2c(n1)-c1ccc(C(F)(F)F)cc1NC(=S)C2,inactive,inactive
CC(C)(C)c1ccc(S(=O)(=O)NCc2ccc(C(=O)Nc3cccnc3)cc2)cc1,inactive,inactive

SMILES,Potency [1],Potency [2]
C=C(C)C(=O)OC1C(OC(C)=O)/C(C=O)=C\CC/C(CO)=C/C2OC(=O)C(=C)C21 (configuration not stated),inactive,inactive
CC(=O)NCC(=O)N1C2CCC1c1cc(Nc3ncc(C(F)(F)F)c(NC4CCC4)n3)ccc12 (configuration not stated),inactive,inactive
CC(C)CC1NC(=O)C(C)NC(=O)C(CC(C)C)OC(=O)CCCNC1=O (configuration not stated),inactive,inactive
O=C(CCCCN1CCOCC1)Nc1ccc(-c2cccnc2)cc1,inactive,inactive
COC(=O)CC1CC(c2ccc(O)cc2)=NO1 (configuration not stated),inactive,inactive
C=C1C(=O)O[C@@H]2C[C@H](C)[C@@]3(O)C=C(C(C)=O)[C@]4(CC3C[C@H]12)C(=O)O[C@H]1C[C@@H](C)C(CCC(C)=O)=CC[C@H]14 (some centres not stated),inactive,inactive
CC1(C(=O)O)CCCC2(C)C3CCC4CC3(CCC12)CC4=O (configuration not stated),inactive,inactive
CC1=CCC(C(C)(C)O[C@@H]2O[C@H](CO[C@@H]3O[C@@H](C)[C@H](O)[C@@H](O)[C@H]3O)[C@@H](O)[C@H](O)[C@H]2O)CC1 (some centres not stated),inactive,inactive
CC1(C)CC[C@@]2(C(=O)O[C@@H]3O[C@H](CO)[C@@H](O)[C@H](O)[C@H]3O)C(C1)C1=CCC3[C@@]4(C)CC[C@@H](O[C@@H]5O[C@H](C(=O)O)[C@@H](O[C@@H]6OC[C@@H](O)[C@H](O)[C@H]6O)[C@H](O[C@@H]6OC[C@](O)(CO)[C@H]6O)[C@H]5O)C(C)(C)C4CC[C@@]3(C)[C@]1(C)C[C@H]2O (some centres not stated),inactive,inactive
CC1(C)CCC[C@]2(C)[C@H]3CC(=O)O[C@]3(C)CC[C@@H]12,inactive,inactive
CC(C)(O)/C=C/C1=CC(=O)[C@@](C)(O)C[C@H]1O,inactive,inactive
NC[C@@](O)(c1ccc(Cl)cc1)c1ccc(-c2cn[nH]c2)cc1,inactive,inactive
CN(C)CCCCC(=O)Nc1ccc(NC(=S)NC(=O)c2ccc(C(C)(C)C)cc2)cc1,inactive,inactive
Nc1nc2c(ncn2[C@@H]2O[C@H](CO)[C@@H](O)[C@H]2O)c(=O)[nH]1,inactive,inactive
O=[N+]([O-])c1cn2c(n1)OCC(OCc1ccc(OC(F)(F)F)cc1)C2 (configuration not stated),inactive,inactive
